# D2 PAM-1: positive allosteric modulators of human D2 dopamine receptor | P14416 | HEK293 T-REx D2, calcium flux, EC20 dopamine potentiation | potentiation, % at 10 µM | 0.34% of 340,000 active | AID 485347;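 active means potentiation over 3 SD above the plate norm, cut at about 30% in these data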; further: 0% is about no effect
# Target sequence (P14416 whole entry, looked up): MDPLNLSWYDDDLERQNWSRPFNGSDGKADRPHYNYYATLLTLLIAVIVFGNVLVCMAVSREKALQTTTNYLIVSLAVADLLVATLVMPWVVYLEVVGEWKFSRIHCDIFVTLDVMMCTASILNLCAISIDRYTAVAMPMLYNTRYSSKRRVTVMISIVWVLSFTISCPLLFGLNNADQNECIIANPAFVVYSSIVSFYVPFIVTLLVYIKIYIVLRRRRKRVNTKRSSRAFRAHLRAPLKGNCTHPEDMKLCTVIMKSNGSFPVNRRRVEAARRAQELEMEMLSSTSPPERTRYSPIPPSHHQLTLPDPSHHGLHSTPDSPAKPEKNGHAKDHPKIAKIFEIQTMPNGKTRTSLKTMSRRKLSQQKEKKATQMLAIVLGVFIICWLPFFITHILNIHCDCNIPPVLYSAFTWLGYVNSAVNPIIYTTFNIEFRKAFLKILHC
#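 Potentiation of an EC20 dopamine calcium response is measured in a force-coupled, tetracycline-inducible Hek293 Trex D2 line. Compound-only kinetic reads over 180 s flag agonists before dopamine addition.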
# D2 PAM-2: positive allosteric modulators of human D2 dopamine receptor. potentiation, % (concentration not given with the values). P14416. AID 624464. 0.23% of 360,000 active. DiscoveRx D2 beta-arrestin cells, luminescence, 90 min; 100% = 57 uM dopamine signal; in the data active means potentiation above about 50%; inconclusive means mostly about 30% to 49%
#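 PathHunter D2 cells, attached overnight at 37 deg C, received compound in DMSO plus dopamine at EC20 (50 nM final) for 90 min at 37 deg C. Beta-arrestin recruitment was read as luminescence after 1 h with detection reagent at ambient temperature.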
# D2 ag-1: human D2 receptor agonism in beta-arrestin assay; P14416; DiscoveRx PathHunter D2 beta-arrestin, luminescence, 90 min; 100% = 57 uM dopamine signal; activation, % (concentration not given with the values); 0.084% of 360,000 active; AID 624465; in the data active means activation above about 40%; inconclusive means between about 15% and that limit
#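 Agonist mode: compounds alone added to overnight-plated D2 PathHunter cells for 90 min at 37 C, with 57 uM final dopamine (EC100) defining full response. Beta-arrestin recruitment detected by chemiluminescent reagent, read after 1 h at ambient temperature.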
# D2 antag: D2 dopamine receptor (human) antagonism; inhibition, % at 10 µM; HEK293 TREx D2 cells, calcium flux, dopamine EC80; P14416; 2% of 340,000 active; in the data active means inhibition above about 30%; inactive means below that, where a call was filed; further: 0% is about no effect
#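 Calcium mobilization kinetics were recorded at 1 s intervals in tetracycline-induced HEK293 T-REx D2 cells, first for 180 s after compound addition and then 180 s after EC80 dopamine.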
# D2 ag-2: activates the human D2 dopamine receptor; 0.53% of 340,000 active; P14416; activation, % at 2 µM; HEK293 T-REx D2 cells, calcium flux agonist mode;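 active means activation over 3 SD above normal in the single-dose calcium agonist read, cut at about 30% in these data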; further: 0% is about no effect
#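 Agonism is scored from calcium flux in a force-coupled, inducible HEK293 cell line expressing D2, read kinetically for 180 s after compound addition against dopamine controls.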
# Numbers without * were called inactive; ? = inconclusive; . = no result given. The list is not random: actives were taken first. Their share in the collection is about 2.4%.
SMILES,D2 PAM-1,D2 PAM-2,D2 ag-1,D2 antag,D2 ag-2
CCC(=O)N1c2ccccc2CC1C(=O)NCc1cc(Br)ccc1OC (stereo not given),-0.1,.,.,.,-2.0
CCn1c(C)cc(C(=O)CSc2nnnn2C2CCCC2)c1C,-3.6,-15.7,-1.5,30.4*,-0.3
CC1CN(CCOCCSc2ccc(Cl)cc2)CC(C)O1 (stereo not given),-14.1,-62.4,-1.2,50.2*,-0.7
Nc1c(C(=O)c2ccc(Br)s2)oc2ccccc12,-9.1,-5.9,-4.5,44.8*,0.3
O=C(Nc1ccccc1SC(=O)c1ccccc1)c1ccccc1,.,-12.3,14.6,.,.
O=C(COC(=O)c1ccc([N+](=O)[O-])o1)NCc1ccccc1,.,22.2,3.9,.,.
Cc1nc2oc3ccccc3c(=O)c2c(=O)n1Cc1ccccc1,-8.6,-3.6,-1.3,31.1*,0.8
CN(CC(=O)Nc1ccc(S(=O)(=O)N2CCCC2)cc1)Cc1ccc(Cl)cc1Cl,5.6,63.8*,?,11.7,0.3
COc1ccc2c(c1O)C(=O)c1ccccc1C2=O,-5.8,.,.,3.7,0.1
CCCN1CN(Cc2ccco2)c2nc3ccccc3n2C1,9.0,7.9,-0.5,42.7*,-1.5
COc1ccc(C(CNC(=O)c2cc3ccccc3o2)N2CCCCC2)cc1 (stereo not given),-20.0,-21.0,-2.2,66.6*,-0.2
C=CCn1c(-c2ccc(OC)c(OC)c2)n[nH]c1=S,17.6,-12.7,-0.9,-16.6,1.1
CCCc1cc(=O)oc2cc(C)cc(OCC(=O)NC(Cc3c[nH]c4ccc(O)cc34)C(=O)O)c12 (stereo not given),7.7,-2.4,-3.9,-23.6,0.2
COc1cccc(N2CC(NC(=O)c3cc4ccccc4o3)CC2=O)c1 (stereo not given),5.3,.,.,.,-3.5
NCCC(=O)N1c2ccccc2Sc2ccc(Cl)cc21,-12.9,-6.6,-5.3,48.1*,42.4*
CCOC(=O)C1CCCCN1C(=O)CCc1c(C)nc2cc(-c3ccccc3)nn2c1C (stereo not given),5.3,-1.8,2.8,32.8*,0.5
O=C(NCCN1CCN(c2ccccc2)CC1)Nc1cccc(Br)c1,-1.6,-8.1,-2.3,2.1,-1.3
CCc1ccc(NC(=O)C2=CC(c3ccc4c(c3)OCO4)=NS(=O)(=O)N2C)cc1,-3.3,.,.,.,0.6
CC(=O)c1ccc(NC(=O)C2(c3ccccc3)CCOCC2)cc1,-0.5,-20.6,0.5,2.3,0.2
O=C(NCCN1CCOCC1)c1cccc(Cl)c1,-16.0,-9.3,-3.1,32.7*,2.3
Cc1ccc(Cl)cc1N1CCN(C(=O)CCS(=O)(=O)c2cc(Br)cc3c2N(C(=O)C2CC2)CC3)CC1,0.5,.,.,.,.
CN(C)C(=O)c1cc(C(=O)Cc2ccccc2)c[nH]1,5.5,-13.5,-4.5,37.3*,0.7
O=C(Nc1ccccc1)c1cc2c(-c3ccccc3)nn(-c3ccccc3)c2s1,-12.3,.,.,.,1.4
Cc1ccccc1NC(=O)c1c(C)oc2ccc(O)c(CN3CCC(C)CC3)c12,5.9,.,.,.,-0.4
COc1ccc(SCCN2CC[C@@H](C)CCC2=O)cc1,6.4,-2.9,-0.8,1.2,0.6
SMILES,D2 PAM-1,D2 PAM-2,D2 ag-1,D2 antag,D2 ag-2
Fc1ccc(-n2cc(CNCCc3ccncc3)c(-c3ccccc3Cl)n2)cc1,-13.8,-8.9,-2.7,31.3*,0.5
CNS(=O)(=O)c1cn(CC(=O)N2CCN(c3ccc(Cl)cc3)CC2)cc1S(=O)(=O)NC,6.6,.,.,.,-1.4
COc1ccccc1CNCC(=O)Nc1cc(S(=O)(=O)N2CCCCC2)ccc1C,.,-8.5,?,.,.
COc1cccc(CNC(=O)C(NS(=O)(=O)c2cccs2)C(C)C)c1 (stereo not given),-9.7,.,.,.,0.5
COc1ccc(S(=O)(=O)N(C)C)cc1NC(=O)Cc1cccs1,-7.6,-18.2,-2.5,34.3*,-1.7
O=C(CN1CCCCCC1)Nc1ccc(Br)cc1,-23.4,-19.4,7.0,76.8*,1.8
O=C(Cn1c(-c2cccs2)cc2ccccc21)NCCCN1CCN(c2cccc(Cl)c2)CC1,-14.9,.,.,.,27.2
CC1CCN(CC[C@H]2CCCN2S(=O)(=O)c2cccc(O)c2)CC1,-20.9,-23.4,-5.4,34.3*,0.2
COc1ccc(C(=O)CCN2CCN(c3ccc(OC)cc3)CC2)cc1,-14.6,-17.4,-0.4,31.1*,1.3
COc1ccc(NC(=O)c2nn(C)c3c2CS(=O)(=O)c2ccccc2-3)cc1,36.5*,-14.7,0.0,-5.9,0.9
COc1ccc(-c2cc(C)no2)cc1S(=O)(=O)NCCCN1CCCCCC1,-2.4,-35.1,-2.6,33.7*,0.0
COc1ccc(C(=O)COc2nc(C)cc(C)c2C#N)cc1,0.1,-3.9,-3.6,34.9*,0.4
COc1ccc(CNC(=O)c2cc3c(=O)n(Cc4cccs4)ccc3nc2C)cc1,7.6,.,.,.,-0.2
O=c1[nH]c(/C=C/c2cccc3ccccc23)nc2ccccc12,-0.3,-12.6,-4.4,3.2,-0.6
CSCCC(NC(=O)c1ccccc1)C(=O)NCc1ccc(S(N)(=O)=O)cc1 (stereo not given),-8.2,-0.4,1.9,31.4*,1.3
O=C(c1ccc(NC(=O)C2(c3ccccc3)CCOCC2)cc1)N1CCOCC1,7.3,-2.4,-1.2,31.7*,-0.5
O=C(O)CCCC(=O)Nc1cccc(C(F)(F)F)c1,-2.6,-2.2,-1.4,11.8,0.1
CCOC(=O)C1CCN(c2nc3c(S(=O)(=O)c4ccccc4)nnn3c3ccsc23)CC1,3.6,.,.,.,.
CC1(C)CC(=O)C2=C(C1)OC(N)=C(C#N)C21CCN(Cc2ccccc2)CC1,6.6,-22.3,2.4,-15.7,3.0
CC(C)OC(=O)C1C(=O)CC(C)(O)C(C(=O)OC(C)C)C1c1cccc(O)c1 (stereo not given),-7.2,-3.0,-3.5,31.8*,1.7
COc1ccc(N2CCN(c3oc(-c4ccccc4C)nc3S(=O)(=O)c3ccccc3)CC2)cc1,-15.7,.,.,.,-1.2
C(#CC1CCCCC1)c1ccc2c(c1)COc1c3ccccc3nn1-2,33.9*,4.9,0.6,2.4,0.3
O=[N+]([O-])c1ncccc1OCc1ccccc1Br,-11.3,-4.5,-3.8,34.3*,-0.5
Cc1ccc(-c2nnc(Sc3nc4ccccc4o3)c3ccccc23)cc1,8.7,-5.6,-1.3,15.1,1.1
COc1ccccc1N1CCN(C(=O)C(=O)c2cn(CC(=O)N3CCCCCC3)c3ccccc23)CC1,-17.6,-27.0,4.5,37.6*,-0.4
CC(C)N1CCN(S(=O)(=O)c2ccccc2)CC1,1.2,1.9,-0.8,0.7,1.6
